Data on 17 compounds can be found in PubChem BioAssay.

Activity calls are given as the source filed them.

One experiment deals with Albumin (Bos taurus) (UniProt P02769). The experiment in a line: bovine serum albumin binders on microarray, profiling panel, artefact control for SMM control protein annotation, biochemical, small-molecule microarray, Alexa647 label, 635/667 nm fluorescence (AID 1118).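 Also: score merges 667 nm emission intensity and signal-to-noise per printed compound spot.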 Particulars: BSA-A647 binding, fluorescence 635 nm, higher = more signal.
Sequence of Albumin (Bos taurus) (P02769 whole entry, looked up): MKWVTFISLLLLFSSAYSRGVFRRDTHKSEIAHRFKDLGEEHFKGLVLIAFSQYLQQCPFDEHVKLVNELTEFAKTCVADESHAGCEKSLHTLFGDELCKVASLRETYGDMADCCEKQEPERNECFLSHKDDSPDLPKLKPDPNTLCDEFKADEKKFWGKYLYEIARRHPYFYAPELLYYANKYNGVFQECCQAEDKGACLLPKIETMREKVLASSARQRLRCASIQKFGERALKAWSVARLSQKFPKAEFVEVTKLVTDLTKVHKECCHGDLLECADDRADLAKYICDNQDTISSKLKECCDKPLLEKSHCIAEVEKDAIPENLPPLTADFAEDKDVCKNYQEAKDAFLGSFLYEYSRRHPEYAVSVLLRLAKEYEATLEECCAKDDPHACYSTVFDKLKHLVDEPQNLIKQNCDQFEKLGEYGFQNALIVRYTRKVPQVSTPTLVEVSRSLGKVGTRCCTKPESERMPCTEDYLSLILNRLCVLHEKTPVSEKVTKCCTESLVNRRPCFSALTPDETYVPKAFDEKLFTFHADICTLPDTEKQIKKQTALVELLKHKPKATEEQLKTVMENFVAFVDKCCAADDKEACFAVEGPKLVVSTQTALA
Experiment [1] is described as follows: small-molecule microarray binders of probe aXIP, primary screen, biochemical, NeuroSMM set, 635/667 nm fluorescence (AID 1119).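 Also: probe is the protein aXip251-270 applied at 1 µg/mL to compound-printed slides; binding of probe to printed compounds measured as 667 nm fluorescence plus signal to noise.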 Particulars: higher = more signal, called active from +8 up or from −8 down.
Experiment [2] in a line: small-molecule binders of probe aNOTCH3, primary screen, biochemical, small-molecule microarray, 635/667 nm fluorescence (AID 1120).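 Also: probe is a biotin-tagged antibody raised against NOTCH3 rather than NOTCH3 protein; score merges spot fluorescence near 667 nm with spot signal to noise.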 Particulars: higher = more signal.
Experiment [3] is described as follows: small-molecule binders of probe aNOTCH2, primary screen, biochemical, small-molecule microarray, 635/667 nm fluorescence (AID 1121).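 Also: score merges feature fluorescence read at 667 nm with its signal to noise.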 Particulars: higher = more signal.
For experiment [4], the target named is Carbonic anhydrase 2 (Homo sapiens) (UniProt P00918). Nature of the experiment: CAII small-molecule binders, profiling panel, biochemical, small-molecule microarray, Alexa647-labelled CAII (AID 1122). Particulars: CAII-A647 binding fluorescence, higher = more signal.
Experiment [5] can be described thus: COS7 lysate on small-molecule microarray, probe aHis, 635 nm (AID 1123).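 Also: z-score combines 667nm fluorescence intensity with signal-to-noise per printed compound spot.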 Particulars: COS7 cell lysate, fluorescence, higher = more signal.
Experiment [6] is described as follows: compound binding in COS7 lysate, probe aLAP1, primary screen, cell lysate, small-molecule microarray (AID 1124).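 Also: lysate comes from COS7 cells expressing LAP1 and is applied at 0.3 µg/mL; score merges spot fluorescence near 667 nm with signal-to-noise over triplicate slides.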 Particulars: probe aLAP1, fluorescence, higher = more signal.
A further experiment deals with Sam68 (KHDRBS1). The experiment in a line: Sam68 small-molecule binders, primary screen, biochemical, small-molecule microarray, 635 nm fluorescence (AID 1125).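 Also: score merges 667 nm channel intensity with signal to noise over triplicate slides.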 Particulars: small-molecule microarray binding, higher = more signal.
Experiment [7] relates to Chordin-like protein 2 (CHRDL2). The experiment in a line: CHRDL2 small-molecule binders, primary screen, biochemical, small-molecule microarray, 635 nm fluorescence (AID 1126).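 Also: printed compound slides probed with Chrdl2 protein at 4 µg/mL for 1 h at 4 C; score merges 667 nm emission intensity with signal to noise over three replicate slides.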 Particulars: small-molecule microarray binding, fluorescence 635 nm; higher = more signal.
Experiment [8] addresses Concanavalin-A (Canavalia ensiformis) (UniProt P02866). Nature of the experiment: ConA small-molecule binders, primary screen, artefact control for SMM control protein annotation, biochemical, small-molecule microarray, Alexa647 label, 635 nm (AID 1127).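 Also: z combines 667 nm emission intensity with signal-to-noise across three replicate slides.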 Particulars: ConA-A647 binding fluorescence, higher = more signal.

Sequence of Concanavalin-A (Canavalia ensiformis) (P02866 whole entry, looked up): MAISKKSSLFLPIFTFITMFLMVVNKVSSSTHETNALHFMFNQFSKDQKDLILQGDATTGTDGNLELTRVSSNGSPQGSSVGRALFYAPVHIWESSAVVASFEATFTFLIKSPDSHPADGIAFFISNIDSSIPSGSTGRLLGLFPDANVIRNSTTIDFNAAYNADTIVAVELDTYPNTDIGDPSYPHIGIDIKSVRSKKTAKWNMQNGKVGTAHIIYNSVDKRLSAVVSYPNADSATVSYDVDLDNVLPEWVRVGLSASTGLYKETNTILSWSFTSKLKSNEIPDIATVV

Take `CCOC(=O)[C@H](Cc1ccccc1)NC(=O)CCC1CC(OC(=O)NCc2cccc3ccccc23)CC2(CCCC(COC(=O)NCCC(C)C)O2)O1` (stereo not given in full): the composite z-score in the experiment with Albumin (Bos taurus) is 0.793; in [2], -0.0956; in [3], -0.133; in experiment [4], 0.742; in experiment [5] it was 0.426; in experiment [6], 0.23. The composite z-score is -1.08 with Sam68 (KHDRBS1), -0.0587 in experiment [7] and 0.653 in [8]. Besides, the composite Z-score in experiment [1] is 0.142 (inactive).

With `CCCCC#C[C@@H]1C=C[C@H](Oc2ccc(C(=O)OC)cc2)[C@@H](COC(=O)OCC)O1`, the composite z-score with Albumin (Bos taurus) was 0.109; in experiment [2] it was -0.106; in experiment [3], -0.0578; in experiment [4], 0.39; in [5], 0.205; in [6], 0.0053. In addition, the composite z-score with Sam68 (KHDRBS1) was 0.769; in [7], 0.978; in experiment [8], 0.64. Also, the composite Z-score in experiment [1] was -0.0877 (inactive).

As to `CC(C)CON=C1[C@H]2CCn3c(=O)n(Cc4cc5c(cc4Cl)OCO5)c(=O)n3[C@H]2[C@H](O)[C@@H]2O[C@H]12`, the composite z-score was -0.0261 with Albumin (Bos taurus); -0.0328 in experiment [2]; -0.0718 in experiment [3]; 0.0904 in experiment [4]; -0.182 in experiment [5]; -0.177 in [6]. Further, the composite z-score with Sam68 (KHDRBS1) is 0.344; in experiment [7], 0.529; in experiment [8] it was 0.702. The composite Z-score in experiment [1] was 0.242 (inactive).

`CCCCc1nc2c(c3c1C[C@H](C)OC3)CN(CCOc1ccccc1)CC2`: the composite z-score in the experiment with Albumin (Bos taurus) was 0.674; in experiment [2] it was 0.058; in experiment [3] it was -0.11; in experiment [4] it was 0.221; in [5], 0.686; in [6], 0.135. The composite z-score in the experiment with Sam68 (KHDRBS1) came to 1.06; in [7], 0.726; in [8], 0.975. Moreover, the composite Z-score in experiment [1] was 0.202 (inactive).

Take `CCOC(=O)[C@H](CC(C)C)NC(=O)CCC1CC(OC(=O)NCCc2ccc(F)cc2)CC2(CCCC(COC(=O)NCCC(C)C)O2)O1` (stereo not given in full): the composite z-score is 0.281 in the experiment with Albumin (Bos taurus); 0.128 in [2]; -0.177 in experiment [3]; 0.269 in experiment [4]; 0.596 in experiment [5]; -0.14 in experiment [6]. Moreover, the composite z-score in the experiment with Sam68 (KHDRBS1) was -0.163; in experiment [7], 0.301; in experiment [8], 0.816. The composite Z-score in [1] is -0.375 (inactive).

Turning to `COc1cccc([C@H]2Oc3ccc(OC)cc3C(=NOC(C)CN3CCCCc4nc(C)c(C)cc43)[C@@H]2O)c1` (stereo not given in full), the composite z-score was 0.604 in the experiment with Albumin (Bos taurus); 0.0876 in experiment [2]; -0.106 in [3]; 0.293 in experiment [4]; 0.47 in [5]; -0.456 in experiment [6]. Moreover, the composite z-score came out at 0.523 in the experiment with Sam68 (KHDRBS1), 0.267 in experiment [7] and 0.653 in experiment [8]. Moreover, the composite Z-score in experiment [1] was -0.352 (inactive).

Regarding `COc1ccc(COC(=O)NN=C2C[C@@H](O)[C@@H](O)[C@@H]3[C@@H]4C(=O)N(Cc5ccccc5)C(=O)[C@@H]4CC[C@H]23)cc1`, the composite z-score is 0.719 with Albumin (Bos taurus); 0.0418 in [2]; -0.348 in experiment [3]; -0.17 in experiment [4]; 0.341 in experiment [5]; -0.173 in experiment [6]. The composite z-score is 0.0827 with Sam68 (KHDRBS1), -0.709 in experiment [7] and -0.266 in [8]. Further, in experiment [1], the composite Z-score was -0.201 (inactive).

On to `COC(=O)[C@H](C)NC(=O)CCC1CC(OC(=O)NCc2cccc3ccccc23)CC2(CCCC(COC(=O)NCC(c3ccccc3)c3ccccc3)O2)O1` (stereo not given in full), for which the composite z-score with Albumin (Bos taurus) is 0.576; in experiment [2], 0.0242; in [3], -0.0895; in experiment [4], 0.553; in [5], 1.27; in [6], 0.433. Also, the composite z-score was 1.32 in the experiment on Sam68 (KHDRBS1), -0.087 in [7] and 0.423 in [8]. For the same compound, the composite Z-score in experiment [1] was -0.171 (inactive).

On to `CO[C@@H]1C=CCC(=O)N[C@@H](C)C(=O)OC[C@@H](OC)[C@H](C)CCCC(=O)OC[C@H]1C`, for which the composite z-score was -0.555 with Albumin (Bos taurus); 0.0854 in experiment [2]; -0.208 in [3]; -1.01 in [4]; -1.96 in experiment [5]; 0.173 in [6]. Besides, the values for the composite z-score (in the experiment on Sam68 (KHDRBS1); in [7]; in [8]) were -0.248, 1.53 and -0.997, respectively. In experiment [1], the composite Z-score is -0.31 (inactive).

On to `CC[C@@H](c1ccccc1)n1c(=O)n2n(c1=O)[C@H]1[C@H](O)[C@@H]3O[C@@H]3C(=O)[C@H]1CC2`, for which the composite z-score is 0.208 with Albumin (Bos taurus); -0.0745 in experiment [2]; -0.135 in experiment [3]; -0.245 in experiment [4]; -0.372 in experiment [5]; -0.262 in experiment [6]. Besides, the composite z-score was 0.0274 in the experiment with Sam68 (KHDRBS1), 0.673 in experiment [7] and 0.576 in [8]. Moreover, the composite Z-score in experiment [1] is 0.214 (inactive).

For the compound `CC[C@@H](c1ccccc1)n1c(=O)n2n(c1=O)[C@H]1[C@H](O)[C@@H]3O[C@@H]3C(=NOC[C@@H](O)COCc3ccco3)[C@H]1CC2`, the composite z-score with Albumin (Bos taurus) is -0.368; in experiment [2] it was -0.232; in experiment [3], -0.133; in experiment [4], 0.04; in [5] it was -0.997; in experiment [6], -0.955. Further, the composite z-score in the experiment with Sam68 (KHDRBS1) is -0.758; in experiment [7], 0.726; in [8], -0.757. For the same compound, in experiment [1], the composite Z-score was 0.615 (inactive).

In the case of `COCCNC(=O)OCC1CCCC2(CC(OC(=O)NCc3ccc4c(c3)OCO4)CC(CCC(=O)N[C@@H](C)C(=O)OC)O2)O1` (stereo not given in full), the composite z-score with Albumin (Bos taurus) is 0.0746; in experiment [2], -0.0164; in experiment [3], -0.0666; in experiment [4] it was 0.234; in [5] it was 0.678; in experiment [6], -0.0692. The figures for the composite z-score (in the experiment on Sam68 (KHDRBS1); in [7]; in [8]) were 1.3, 0.454 and 1.02, respectively. Further, the composite Z-score in experiment [1] is 0.161 (inactive).

As to `COc1ccc(O[C@H]2C=C[C@@H](c3ccccc3)O[C@@H]2CON=CC[C@@H]2C=C[C@H](OC(C)=O)[C@@H](COC(C)=O)O2)cc1`, the composite z-score with Albumin (Bos taurus) was 0.779; in experiment [2], 0.0893; in experiment [3], -0.145; in experiment [4], -0.198; in experiment [5] it was -0.478; in [6], 0.221. The composite z-score in the experiment on Sam68 (KHDRBS1) is -0.176; in experiment [7] it was 0.366; in experiment [8] it was 0.543. Further, in experiment [1], the composite Z-score is 0.112 (inactive).

For the compound `COc1ccc(COC(=O)NN=C2C[C@@H](O)[C@@H](O)[C@@H]3[C@@H]4C(=O)N(c5ccc(F)cc5F)C(=O)[C@@H]4CC[C@H]23)cc1`, the composite z-score is 0.446 with Albumin (Bos taurus); 0.0961 in experiment [2]; -0.157 in experiment [3]; -0.0507 in experiment [4]; -0.181 in [5]; 0.0054 in experiment [6]. Besides, the composite z-score with Sam68 (KHDRBS1) is -0.169; in [7], -0.293; in [8] it was 0.0493. Further, in experiment [1], the composite Z-score is 3.84 (inactive).

Regarding `CO[C@H]1COC(=O)CCC[C@@H](C)[C@H](OC)COC(=O)[C@@H](C)NC(=O)CC=C[C@@H]1C`, the composite z-score was -0.46 with Albumin (Bos taurus); -0.0647 in experiment [2]; -0.134 in [3]; -0.716 in experiment [4]; -1.8 in experiment [5]; -0.126 in experiment [6]. In addition, the composite z-score with Sam68 (KHDRBS1) is 0.186; in [7], 1.45; in experiment [8] it was -0.456. For the same compound, the composite Z-score in experiment [1] is 0.667 (inactive).

On to `CO[C@H]1COC(=O)[C@@H](C)COC(=O)[C@H](COCc2ccccc2)NC(=O)CC=C[C@H]1C`, for which the composite z-score with Albumin (Bos taurus) is -1.04; in [2], -0.0077; in [3] it was -0.135; in [4] it was -0.551; in experiment [5] it was -1.73; in experiment [6], -0.81. Besides, the composite z-score is -1.17 in the experiment on Sam68 (KHDRBS1), 1.22 in experiment [7] and -3.77 in [8]. Further, the composite Z-score in experiment [1] is 2.09 (inactive).

In the case of `COc1ccc(O[C@H]2C=C[C@@H](c3ccccc3)O[C@@H]2COC(=O)CCC(C)=NO[C@@H]2O[C@H](COC(C)=O)[C@@H](OC(C)=O)[C@H](OC(C)=O)[C@H]2OC(C)=O)cc1`, the composite z-score in the experiment with Albumin (Bos taurus) is 0.303; in experiment [2], 0.0322; in [3] it was -0.211; in [4] it was -0.0481; in [5], 0.752; in [6] it was 0.0839. In addition, the composite z-score in the experiment with Sam68 (KHDRBS1) came to 1.32; in [7], 0.786; in experiment [8], 0.544. Also, the composite Z-score in experiment [1] was -0.211 (inactive).
